HT1080NT lethal = kills 2HG-producing HT-1080-NT fibrosarcoma cells | HT-1080-NT fibrosarcoma viability, CellTiter-Glo ATP luminescence, 48 h | Potency, µM (series often up to 46.1 µM), hits mostly cytotoxic | 1.6% of 360,000 active;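 further: NT is the 2HG producing partner of a matched IDH1 knockdown line; nearly all actives have a fitted effect of over 55% in size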
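Read-out is CellTiter-Glo luminescence after 10 minutes at room temperature, following 48 hours' compound treatment of HT-1080-NT cells (750 cells/well, RPMI, 5% FBS, 37 degrees C).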
KB-V1 cytotox = KB-V1 MDR subline cytotoxicity. 3.4% of 400,000 active. Potency, µM (titrated, usually from 46.1 µM), most hits filed as cytotoxic. KB-V1 MDR cells viability, CellTiter-Glo, 72 h; further: nearly all actives have a fitted effect of over 60% in size
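Drug-selected KB-V1 cells, grown in DMEM lacking phenol red with 10% FBS, receive compound titrations; after three days at 37 degrees C, surviving cell ATP is quantified by CellTiter-Glo luminescence and responses normalized and curve-fitted.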
KB-3-1 tox = kills parental KB-3-1 adenocarcinoma cells. KB-3-1 viability, CellTiter-Glo ATP luminescence, 72 h. 1.4% of 400,000 active. Potency, µM (highest dose often 46.1 µM), most hits filed as cytotoxic. AID 1347075; further: nearly all actives have a fitted effect of over 60% in size
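KB-3-1 cells, DMEM (no phenol red) + 10% FBS; compound by pin transfer, 72 h, 37 °C. Readout: CellTiter-Glo luminescence after 10 min. Data normalized, curve-fitted.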
HT1080 IDH1KD tx = HT-1080 IDH1 knockdown cell toxicity (counter line). HT-1080 IDH1 knockdown viability, ATP luminescence, 48 h. Potency, µM (titrated, usually from 46.1 µM), actives largely listed as cytotoxic. 2% of 360,000 active
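In this qHTS, HT-1080 cells depleted of IDH1 are exposed for 48 h at 37 °C to compound titrations. Toxicity is scored from CellTiter-Glo luminescence, with DMSO as full viability and medium alone as none.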
HepG2 tox = HepG2 cytotoxicity, counter-screen for TGF-b inhibitors; Potency, µM (series often up to 46.1 µM), hits mostly cytotoxic; 0.76% of 410,000 active; HepG2 CAGA-GFP viability, ATP luminescence, 18 h
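CellTiter-Glo luminescence gave cytotoxicity after 18 hours at 37 degrees C. The cells were HepG2 CAGA-GFP in 1% FBS DMEM, stimulated with 500 pg/mL TGF-beta after compound addition. %Activity was normalised to no-cell wells (complete cell-killing) and DMSO (no toxicity), and curves were fitted and classified.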
TGFb SMAD3 inh = TGF-b pathway inhibition. HepG2 CAGA-GFP TGF-b/SMAD3 reporter, GFP fluorescence, 18 h; TGF-beta stimulated, 500 pg/mL final. Potency, µM (top dose mostly 46.1 µM), most hits filed as inhibitors. 1.2% of 410,000 active. AID 588855; further: nearly all actives have a fitted effect of over 65% in size
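TGF-beta reporter screen: HEPG2 CAGA-GFP, 1% FBS, 500 pg/mL TGF-beta final, 18 h; per-cell GFP summed per well; curves fitted and categorized by class.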
Numbers stand for hits; 0 = inactive; ? = inconclusive; - = no result given. Shown are actives, neighbours in structure and some others; about 6.6% of the full set was active somewhere. The call rests on the fitted dose curve; in most records, active means well fitted curve in the direction sought with a large enough effect; inconclusive means small, poorly fitted or top-dose-only effect, or another doubt; inactive means no such curve, though single readings can be large; an effect the other way counts as inactive or inconclusive.

SMILES	HT1080NT lethal	KB-V1 cytotox	KB-3-1 tox	HT1080 IDH1KD tx	HepG2 tox	TGFb SMAD3 inh
COc1ccc(/C=C/C(=O)N(CC(C)C)CC(C)C)cc1Br	0	21µM	0	0	0	0
Fc1cccc(Cl)c1Cn1c(-c2cccs2)nc2ccccc21	-	-	-	-	0	?
CCc1cccc2c(C(=O)CN3C(=O)NC(C)(c4cccc5ccccc45)C3=O)c[nH]c12 (centres undefined)	?	23.1µM	?	14.6µM	0	?
O=C(Nc1ccccc1C(=O)NCC1CCCO1)c1ccc(Cl)cc1 (centres undefined)	0	-	-	0	0	0
COc1ccc(N2CCN(C(=S)NCCc3ccccc3)CC2)cc1	0	0	0	0	0	0
CN(c1ccccc1)c1ccc(/C=C(\C#N)c2nnc3n2CCCCC3)cc1[N+](=O)[O-]	0	10.3µM	?	?	0	0
Cc1cc(C)c(CN2CCN(C(=O)Cn3cnc(C(=O)Nc4ccc(C)c(C)c4)n3)CC2)c(C)c1	?	0	0	0	0	16µM
COc1cc(C(C)=O)ccc1OC(=O)N1CCOCC1	0	0	0	0	0	0
Cc1ccc(-c2nnc(Nc3ccc(C(N)=O)cc3)c3ccccc23)cc1S(=O)(=O)N1CCCCC1	-	0	0	-	0	0
O=C(CCS(=O)(=O)c1nc(-c2cccs2)cc(C(F)(F)F)n1)Nc1ccc(OC(F)(F)F)cc1	-	0	0	-	0	0
COc1cc(C2c3cc4c(cc3CC3COC(=O)N32)OCO4)cc(OC)c1OC (centres undefined)	1.3µM	2.1µM	0.73µM	1µM	0	0
COc1ccc(NC(=O)N2c3ccccc3CC2C)cc1OC (centres undefined)	0	?	0	0	0	0
COc1ccccc1NC1=C(N2CCCCC2)C(=O)c2ccccc2C1=O	4.6µM	0	2.6µM	?	16µM	?
Clc1ccc(CNc2ncccn2)cc1	0	?	0	0	0	0
Cc1ccc(-c2nc(NC(=O)c3nn(C)cc3[N+](=O)[O-])sc2C)cc1	5.8µM	?	4.6µM	12µM	0	?
Cc1nnc(SC(C)C(=O)Nc2ccc(S(=O)(=O)N3CCCCCC3)cc2)s1 (centres undefined)	0	16µM	0	0	0	0
CCOc1ccc(C(=O)Nc2ccc(S(=O)(=O)N3C[C@@H]4C[C@@H](C3)c3cccc(=O)n3C4)cc2)cc1	?	0	0	23µM	0	0
Cc1ccc(-n2c(SCc3cccc(F)c3)nc3[nH]ncc3c2=O)cc1C	-	0	0	-	20µM	?
COc1cc2nc(CC(O)c3nc4cc(OC)c(OC)cc4[nH]3)[nH]c2cc1OC (centres undefined)	-	0	0	-	0	0
CC(=O)Nc1ccc(C(=O)OCC(=O)c2cccc([N+](=O)[O-])c2)cc1	0	0	0	0	0	0
CCn1cc(C(=O)NCCCN2CCCC(C)C2)c(=O)c2cc(S(=O)(=O)N3CCc4ccccc4C3)ccc21 (centres undefined)	?	0	?	20.6µM	0	0
Cc1cc(C)c(S(=O)(=O)NC2CCN(Cc3ccccc3)CC2)c(C)c1	0	?	0	0	0	?
O=C(CCl)N(c1ccccc1)c1c[nH]c2ccccc12	?	16µM	16µM	6.5µM	0	8.9µM
COc1cc(OC)c(NS(=O)(=O)c2cc(-c3cnc(C)o3)ccc2OC)cc1Cl	-	0	?	-	0	0
CCOC(=O)c1ccc(Nc2c(CC)c(C)nc3ncnn23)cc1	0	23µM	0	0	0	0
SMILES	HT1080NT lethal	KB-V1 cytotox	KB-3-1 tox	HT1080 IDH1KD tx	HepG2 tox	TGFb SMAD3 inh
CC(O)(c1cccnc1)c1nc(-c2cccc(C(F)(F)F)c2)cs1 (centres undefined)	23µM	0	0	?	0	0
Cc1ccc(-c2csc(NC(=O)C3CC(=O)N(c4ccc5c(c4)OCCO5)C3)n2)o1 (centres undefined)	-	0	?	-	0	?
COc1ccc(NC(=O)CC2C(=O)N(c3ccc(C)cc3)C(=O)N2Cc2ccc3c(c2)OCO3)cc1 (centres undefined)	-	0	0	-	0	?
CC(=O)N1c2ccc(S(=O)(=O)N3CCCCCC3)cc2CC1C(=O)NCc1ccccc1 (centres undefined)	-	0	0	-	0	0
Cc1ccc2c(c1)c(=O)c1ccccc1n2CCCC(=O)Nc1cc(Cl)ccc1C	-	0	?	-	0	0
CN(C)CCCNc1cc(O)c2ncccc2c1	-	?	?	-	7.1µM	?
Cc1cccc(NC(=O)C[n+]2ccc(N(C)C)cc2)c1	?	0	13µM	?	0	0
Cc1ccccc1NC1=C/C(=N\S(=O)(=O)c2ccc(C(=O)O)cc2)c2ccccc2C1=O	23µM	?	?	23µM	18µM	?
CCn1c(C(=O)N2CCC(C(=O)N3CCN(c4cccc(C)c4C)CC3)CC2)cc2sccc21	-	0	0	-	0	11µM
O=C(N/N=C/c1ccccc1)c1n[nH]c2c1CCCC2	?	?	?	?	0	0
NNC(=O)c1oc2ccccc2c1-n1cccc1	4.6µM	0	0	4.1µM	0	?
CCOC(=O)c1cnc2ccc(OCC)cc2c1NCCc1ccc(OC)c(OC)c1	-	-	-	-	0	12.6µM
CCOc1cc(/C=C(\C#N)C(=O)Nc2ccc(OC)cc2)ccc1OCc1cc(=O)n2nc(CC)sc2n1	-	0	0	-	0	0
NS(=O)(=O)c1cccc(NC(=S)NC(=O)C23CC4CC(CC(C4)C2)C3)c1	0	18µM	0	0	0	?
CC(=O)c1cccc(NC(=O)CSCc2ccccc2)c1	0	?	0	0	0	0
O=S(=O)(c1ccc(Oc2ccc(Br)cc2F)nc1)N1CCCCC1	0	23µM	?	0	0	?
Cc1cc(C)nc(-n2nc(C)c(Sc3ccc(F)cc3)c2N)n1	4µM	?	0	5µM	0	?
COc1ccc(Cl)cc1N1C(=O)/C(=C\c2sccc2C)N=C1SCC(=O)NC1CC1	?	20.6µM	0	0	0	0
CCOc1ccc(OCc2ccc(C(=O)N/N=C(\C)c3ccccn3)cc2)cc1	?	?	?	?	0	0
Cc1ccn2c(Nc3ccc4c(c3)OCCO4)c(-c3ccc(C)o3)nc2c1	-	0	0	-	0	0
Cc1sc2nc(SCC(=O)OC(C)C)n(C)c(=O)c2c1C	0	15µM	0	0	0	0
O=c1[nH]c2cc3c(cc2cc1C(c1nnnn1C1CCCC1)N1CCSCC1)OCCO3 (centres undefined)	0	10µM	?	0	0	0
COc1ccccc1NC(=O)CSc1oc(-c2cccs2)nc1S(=O)(=O)c1ccccc1	-	0	0	-	0	0
CCn1c(SCc2ccccc2C)nc(=O)c2c(C(=O)OC)cc(C3CC3)nc21	-	0	0	-	0	?

Bioassay records (PubChem BioAssay)
